The list is not random: actives were taken first. Their share in the collection is about 0.79%.
LANA-H2B inh = blockers of LANA interaction with H2A/H2B – biochemical, FP readout, HTS, primary screen; 0.6% of 320,000 active; Protein LANA1 (Human herpesvirus 8 type P (isolate GK18)), Q9QR71; cell-free LANA-H2A/H2B peptide, fluorescence polarization; inhibition, % (concentration not given with the values); in the data active = inhibition mostly above about 10%, no sharp cut-off; inactive = mostly below about 6.7%
HDAC3 inhib = HDAC3 deacetylase inhibitors, primary screen, biochemical, fluorescence, cell-free homogeneous; Histone deacetylase 3 (Homo sapiens), O15379; 0.15% of 320,000 active; recombinant HDAC3, fluorogenic peptide/trypsin coupled; inhibition, % at 8.3 µM; in the data active = inhibition above about 26%, passing the limit was not always enough
Target sequence (O15379 whole entry, looked up): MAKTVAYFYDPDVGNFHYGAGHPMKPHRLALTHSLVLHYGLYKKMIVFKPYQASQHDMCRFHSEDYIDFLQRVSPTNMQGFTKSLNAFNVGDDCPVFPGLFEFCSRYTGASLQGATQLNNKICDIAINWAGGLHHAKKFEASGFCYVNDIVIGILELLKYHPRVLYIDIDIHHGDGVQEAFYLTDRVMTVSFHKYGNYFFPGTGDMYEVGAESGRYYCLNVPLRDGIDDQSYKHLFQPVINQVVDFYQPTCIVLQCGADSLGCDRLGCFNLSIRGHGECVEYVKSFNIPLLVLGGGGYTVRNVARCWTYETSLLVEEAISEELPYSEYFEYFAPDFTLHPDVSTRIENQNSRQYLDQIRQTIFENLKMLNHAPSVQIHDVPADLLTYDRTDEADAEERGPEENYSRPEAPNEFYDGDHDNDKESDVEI
iPSC survival up = enhancers of single-cell hiPSC survival, primary screen, ATPlite luminescence | 0.044% of 360,000 active | 100% = ROCK inhibitor wells, 0% = DMSO | survival enhancement, % at 20 µM; in the data active = survival enhancement above about 18%;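 note: cells exposed to compounds for 16 hours before the ATP read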
DAGLB inh = DAGLB lipase inhibitors, primary screen, biochemical, fluorescence, HTS; HEK293T DAGLB membrane lysate, EnzChek fluorogenic substrate; 0.059% of 340,000 active; inhibition, % at 5.17 µM; AID 504411, 2011; Diacylglycerol lipase-beta (Homo sapiens), Q8NCG7; in the data active = inhibition above about 34%;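 note: 0% = enzyme with vehicle and 100% = wells lacking enzyme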
Starred values were filed as active, the others as inactive; . = not tested or not shown; + = active, no number.

SMILES	LANA-H2B inh	HDAC3 inhib	iPSC survival up	DAGLB inh
Cc1[nH][nH]c(=O)c1C(c1ccc(N(C)C)c(Br)c1)c1c(C)[nH][nH]c1=O	60*	-2	-1	0
Cc1cccnc1CNC(=O)C1(C)CCCN1CC(C)C (stereo unspecified)	.	.	1	.
O=C(CN1C(=O)COc2ccccc21)NCc1ccc(C(=O)O)cc1	2	1	5	-1
O=C(CN1C(=O)NC2(CCCC2)C1=O)Nc1ccc(F)cc1	0	0	1	-1
CCc1nc2ccc(C(=O)NCCc3ccccn3)cn2c1N(C)Cc1ccc(N(C)C)cc1	.	.	-2	.
Cc1cc(C)c(N2C(=O)CC(Sc3ccccc3N)C2=O)c(C)c1 (stereo unspecified)	.	.	2	0
COc1cccc(CN2CC(C(=O)NCCN3CCOC3=O)CCC2=O)c1 (stereo unspecified)	4	1	0	3
CCOC(=O)c1ccc(N2CSC3=C(C#N)C(c4cccs4)CC(=O)N3C2)cc1 (stereo unspecified)	12	31*	-2	0
Cc1ncc(CN2CCC(CO)(CCc3ccccc3)CC2)s1	16*	7	0	-2
Nc1ccc2c(c1)C(=O)c1ccc(N)cc1-2	.	.	-4	9
CCOC(=O)CSc1nc2cc(OCC)ccc2cc1C#N	2	-1	1	-5
Cc1csc2nc(SCC(=O)Nc3ccccc3F)[nH]c(=O)c12	28*	-4	0	2
CN(C(=O)CN1C(=O)c2ccccc2S1(=O)=O)C1CCCCC1	-2	1	-2	2
CCc1ccc(C(C)NC(=O)c2ccncc2)cc1 (stereo unspecified)	23*	0	0	-3
CCOC(=O)COc1c(Cl)cc(/C=C2\N=C(C)OC2=O)cc1OC	2	66*	0	-2
CCN(CC)c1nc2ccccc2nc1C(C#N)C(=O)NCCCOC (stereo unspecified)	-42	-14	-2	-4
CC1(C)CC(CC(=O)O)CC(C)(C)N1	0	4	0	-1
CCN(CC)c1ccc(/C=N/N2C(C)CCCC2C)c(O)c1 (stereo unspecified)	3	10	-1	-3
COc1ccc2oc(C(=O)N3CCN(c4ncccn4)CC3)c(C)c2c1	-1	4	0	-4
CCc1ccc(CN(C)C(=O)C2CCC(=O)N(CCc3ccc(OC)cc3)C2)nc1 (stereo unspecified)	29*	-6	0	1
Cc1cccc([N+](=O)[O-])c1C(=O)O	19*	1	9	2
Fc1ccc(-[n+]2nc(Nc3ccccc3)sc2-c2c3ccccc3cc3ccccc23)cc1	7	11	-5	21
Cc1ccc(C(O)P(=O)(OCc2ccccc2)c2ccc(N(C)C)cc2)cc1 (stereo unspecified)	11*	-11	0	-1
COc1ccc2c(c1)-c1c(ssc1=S)C(C)(C)N2	-1	13	6	36*
Cc1nc(N[C@@H](Cc2c[nH]c3ccccc23)C(=O)O)c2oc3ccccc3c2n1	18*	3	.	.
SMILES	LANA-H2B inh	HDAC3 inhib	iPSC survival up	DAGLB inh
O=C(CC1SC(N2CCCCC2)=NC1=O)Nc1ccc(C(=O)O)cc1 (stereo unspecified)	2	-8	-1	2
Cc1nn(C)c(C)c1N1C(=O)c2cccc3c(N)ccc(c23)C1=O	133*	2	-2	-153
CC(NC(=O)CCC(=O)N1CCCCCC1)c1ccccc1 (stereo unspecified)	14*	-1	0	0
CCN(CCn1cccn1)Cc1nc(-c2ccc(OC)cc2)no1	+	-10	-1	-1
CCN(CC(=O)Nc1ccc(NC(C)=O)cc1)C(=O)CN1C(=O)C2CCCCC2C1=O (stereo unspecified)	3	-4	0	-5
C=CCNC(=S)N1CCN(Cc2ccccc2)CC1	18*	-1	0	2
Cc1cccc(-c2nnc(SCC(=O)NC3CC3)n2C)c1	12*	-5	0	-2
CC(NC(=O)c1cc(COc2c(F)cccc2F)on1)c1cnn(-c2ccccc2)c1 (stereo unspecified)	47*	1	-1	-4
CC1=C([N+](=O)[O-])C(c2ccccc2C(F)(F)F)NC(=O)N1C (stereo unspecified)	30*	6	0	2
Cc1c(N)cccc1N	123*	13	0	0
C=CCC[C@H](Cc1ccc(F)cc1)C(=O)OC[C@H](Cc1c[nH]c2ccccc12)NC(=O)[C@H](CC=C)CC(=O)N(CCO)Cc1ccccc1	-1	47*	2	-6
Cc1ccc(/C(N)=N/OC(=O)C(C)c2ccc([N+](=O)[O-])cc2)cc1 (stereo unspecified)	17*	6	0	-20
COC(=O)c1ccc(C(=O)OC)c(NC(=O)COC(=O)C2CCCCC2)c1	-2	-9	3	5
CC(=O)Nc1ccccc1C(=O)C(=O)Nc1ccc(Cl)cc1	-4	4	1	-1
COc1ccc(C(=O)n2c(-c3ccco3)nc3ccccc32)cc1	0	43*	-2	-5
O=C(CC1SC(N2CCCC2)=NC1=O)Nc1ccc(C(=O)NCCOc2ccccc2F)cc1 (stereo unspecified)	.	.	2	0
CS(=O)(=O)c1ccc(Cl)c(NC(=O)c2cc(S(=O)(=O)N3CCOCC3)ccc2N2CCCC2)c1	.	.	0	-5
Cc1nn(C)c(C)c1N1C(=O)c2cccc3c(Br)ccc(c23)C1=O	-1	-4	-1	4
COc1ccc(F)cc1S(=O)(=O)NC1CCCC1	82*	-2	-2	-2
CN(C(=O)CSc1nc2ccccc2c(=O)n1C)C1CCS(=O)(=O)C1 (stereo unspecified)	20*	2	2	1
Cc1ccc(C(=O)Oc2oc(-c3ccccc3)nc2C=Nc2ccc(N(C)C)cc2)cc1	-23	-10	-2	2
OCCN1CCN(c2nccn3ccnc23)CC1	.	.	-1	.
O=C(CN1C(=O)NC2(CCCCCC2)C1=O)NCCc1ccccc1	186*	2	1	1
O=c1[nH]cnc2c1ccn2C1OC(CO)C(O)C1O (stereo unspecified)	.	.	-5	-1
O=C(CN1CCc2[nH]c3ccccc3c2C1)N1CCCCC1	18*	0	-1	1
COc1cccc(N=Cc2nc(-c3ccccc3)oc2OC(C)=O)c1	3	59*	0	-1
CC(Sc1nnc(C2CC2)n1-c1ccccc1)C(=O)N1CCNC1=O (stereo unspecified)	.	.	0	1
